Screens as filed in PubChem BioAssay.
RXFP1 antag = qHTS Assay for Antagonists of the Relaxin Receptor RXFP1; Relaxin receptor 1 (Homo sapiens), Q9HBX9; HEK293-RXFP1, relaxin-stimulated cAMP HTRF, 30 min; hits give low values; activity change, negative = inhibition, % at 57.5 µM; actives 0.59% (n = 350,000); AID 1259400, 2018;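 active = activity change of -60% or lower, but not beyond a set lower limit; inconclusive = change between -60% and -40%, or beyond the set limit; inactive = change above -40%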; note: % is set by controls: 0 for no effect and ±100 for the full control effect
Target sequence (Q9HBX9 whole entry, looked up): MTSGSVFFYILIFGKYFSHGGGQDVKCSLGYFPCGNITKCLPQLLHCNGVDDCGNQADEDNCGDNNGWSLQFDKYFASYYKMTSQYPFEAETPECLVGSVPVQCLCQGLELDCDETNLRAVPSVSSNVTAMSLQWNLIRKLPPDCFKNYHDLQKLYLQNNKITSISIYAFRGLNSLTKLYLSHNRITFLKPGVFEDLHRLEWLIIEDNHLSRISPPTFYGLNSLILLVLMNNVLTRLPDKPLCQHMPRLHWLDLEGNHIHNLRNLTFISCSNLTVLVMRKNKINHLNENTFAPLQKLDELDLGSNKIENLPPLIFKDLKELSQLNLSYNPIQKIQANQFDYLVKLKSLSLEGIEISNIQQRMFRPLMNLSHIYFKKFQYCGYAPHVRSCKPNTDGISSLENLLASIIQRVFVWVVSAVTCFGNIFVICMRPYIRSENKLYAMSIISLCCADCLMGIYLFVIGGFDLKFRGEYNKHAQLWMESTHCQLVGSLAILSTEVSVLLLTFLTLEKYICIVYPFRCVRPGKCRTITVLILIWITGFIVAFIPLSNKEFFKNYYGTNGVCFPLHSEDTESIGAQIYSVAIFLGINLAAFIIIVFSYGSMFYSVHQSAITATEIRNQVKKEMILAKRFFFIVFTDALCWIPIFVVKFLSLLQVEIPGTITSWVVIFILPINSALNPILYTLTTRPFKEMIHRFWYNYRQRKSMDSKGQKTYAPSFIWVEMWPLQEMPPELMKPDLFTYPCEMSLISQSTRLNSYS
RXFP1 ag = qHTS Assay for Agonists of the Relaxin Receptor RXFP1 | HEK293T-RXFP1 cAMP TR-FRET, 30 min; response scale: percent of porcine relaxin response, buffer zero | Potency, µM (highest dose often 57.5 µM), for the others: at the highest dose activation, actives largely listed as activators | actives 0.3% (n = 370,000); active = well fitted activation curve with a large enough effect; inconclusive = small, poorly fitted or top-dose-only effect; note: potency is the fitted concentration of half-maximal effect; % is set by controls: 0 for no effect and ±100 for the full control effect; nearly all actives have a fitted effect of over 60% in size
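cAMP rise read by TR-FRET after 30 min, 37C compound exposure (up to 58 uM) in RXFP1-transfected HEK293 cells with Ro 20174 present. EC50 from Hill-equation fits, with 29 nM porcine relaxin as 100% and buffer as basal.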
gsp antagonist = qHTS for Antagonists of gsp, the Etiologic Mutation Responsible for Fibrous Dysplasia/McCune-Albright Syndrome: qHTS; gsp-mutant cells, cAMP HTRF, 30 min; Potency, µM (series often up to 76.9 µM), without a hit: at the top dose activity change, negative = inhibition, usual class: inhibitors; actives 0.4% (n = 340,000); calls by dose curve; cell line not stated here;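 note: intracellular cAMP measured with PDE inhibitor Ro 20-1724 present during compound exposure; potency is the fitted concentration of half-maximal effect; % is set by controls: 0 for no effect and ±100 for the full control effect; nearly all actives have a fitted effect of over 65% in size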
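Cells, 2000/well, grown 16–24 h in DMEM 10% FBS with 0.5 mg/ml G418, then compounds plus […] (300 uM addition stock), 30 min at 37C. cAMP read by HTRF (cAMP-d2 and anti-cAMP antibody-K in lysis buffer) after 30 min RT.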
pAkt inh = HTS Assay for Inhibitors of Akt Phophorylation: Primary Screen. actives 0.32% (n = 360,000). Neuro2A IGF-stimulated pAkt S473 HTRF, 20 min; hits give low values. activity change, % for hits at 50 µM; in the data active = activity change below about -80%; inconclusive = mostly about -51% to -80%; note: % is set by controls: 0 for no effect and ±100 for the full control effect
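Neuro2A cells in DMEM with 0.5% FBS, overnight at 37 deg C, given compound at single 50 µM final, then IGF (6 nM final) for 20 min at 37 deg C. Lysed; phospho-Akt Ser473 by HTRF after 24 h, 665/615 ratio.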
gsp ag = qHTS for Agonist of gsp, the Etiologic Mutation Responsible for Fibrous Dysplasia/McCune-Albright Syndrome: qHTS; gsp mutant cells, cAMP HTRF, 30 min; Potency, µM (doses to about 76.9 µM), without a hit: at the highest dose activation (cAMP increase), hits mostly activators; actives 0.13% (n = 340,000); AID 624287, 2012; active = well fitted activation curve with a large enough effect; inconclusive = small, poorly fitted or top-dose-only effect, or another doubt; inactive = no such curve, though single readings can be large or run the other way; cell line not stated here;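 note: phosphodiesterase inhibitor Ro 20-1724 added with compounds to block cAMP breakdown; potency is the fitted concentration of half-maximal effect; nearly all actives have a fitted effect of over 60% in size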
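Cells stably selected in G418 were plated at 2000/well, grown 16-24 hr, then given compounds in DMSO with the PDE inhibitor […] (300 uM solution added) for 30 min at 37C; cAMP was read by HTRF.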
* = called active by the depositor; [ ] = another dose, or the depositor's remark. This is a sample that favours compounds with a hit; in the whole collection about 1.3% have one here.

O=C(Cc1ccc(F)cc1)Nc1nc(-c2ccc(F)c(F)c2)cs1 was read as RXFP1 antag -88*, RXFP1 ag 0%, gsp antagonist inconclusive, pAkt inh inactive and gsp ag -1%.
Screening CC(C)COc1ccc(C(=O)Nc2onc3c2CCCC3)cc1 returned RXFP1 antag -15 and RXFP1 ag 2%.
Screening Cc1ccc(NC(=O)c2cc(N3C(=O)CCC3=O)ccc2N2CCOCC2)cc1 returned RXFP1 antag 2, RXFP1 ag -1%, gsp antagonist -11%, pAkt inh inactive and gsp ag 9%[15.4 µM].
CCOC(=O)CSc1nnc([C@H](C)NC(=O)OC(C)(C)C)o1 was read as RXFP1 antag -3, RXFP1 ag 1%, gsp antagonist 7%, pAkt inh -115%* and gsp ag -3%.
For CNC(=O)c1ccccc1NC(=O)c1ccc(C)c(S(=O)(=O)N2CCCCC2)c1 the results were RXFP1 antag 7, RXFP1 ag -1%, gsp antagonist -18%, pAkt inh -112%* and gsp ag 9%.
`COc1cc(CC(=O)OCC(=O)Nc2cc([N+](=O)[O-])ccc2Cl)cc(OC)c1OC` gave RXFP1 antag -2, RXFP1 ag 4%, gsp antagonist -15%, pAkt inh inactive and gsp ag -17%.
`Cc1ccc(S(=O)(=O)c2nnn3c2nc(NCc2cccs2)c2sccc23)cc1C` gave RXFP1 antag -31 and RXFP1 ag 3%.
`Cc1nn(Cc2ccc(F)cc2)c(C)c1NC(=O)c1cnn2c1NC(c1ccccc1)CC2C(F)(F)F` (stereo not given) gave RXFP1 antag -7, RXFP1 ag 0%, gsp antagonist 2%, pAkt inh inactive and gsp ag -23%.
Cc1cc(C)c(C#N)c(SCCS(=O)(=O)Cc2ccc(Cl)cc2)n1 was read as RXFP1 antag 2, RXFP1 ag inconclusive, gsp antagonist 22%, pAkt inh -91%* and gsp ag inconclusive.
Screening CC(=O)Nc1cccc(C(=O)NNC(=O)c2ccc(NS(=O)(=O)c3cccs3)cc2)c1 returned RXFP1 antag 7, pAkt inh inactive and gsp ag -69%.
`Cc1ccc([N+](=O)[O-])cc1N=Nc1c(-c2ccc([N+](=O)[O-])cc2)[nH]n(C(N)=S)c1=O` gave RXFP1 antag -6, RXFP1 ag 0%, gsp antagonist 13µM*, pAkt inh inactive and gsp ag -2%.
For COC(=O)c1ccc(CSc2n[nH]c(=S)s2)o1 the results were RXFP1 antag -5, RXFP1 ag 0%, gsp antagonist -3%, pAkt inh -100%* and gsp ag 0%.
CN1CCN(c2ccc(NC(=O)c3cc4ccccc4o3)cc2)CC1 was read as RXFP1 antag 1, RXFP1 ag 0%, gsp antagonist -3%, pAkt inh inactive and gsp ag -57%.
COc1ccc(CN(CC(=O)NCCC(C)C)C(=O)CCC(=O)Nc2nccs2)cc1 was read as RXFP1 antag -69*, RXFP1 ag -4%, gsp antagonist -2%, pAkt inh inactive and gsp ag 3%.
O=C(CSc1ncn(-c2ccccc2)n1)Nc1nncs1 was read as RXFP1 antag -2, RXFP1 ag 0%, gsp antagonist -25%, pAkt inh inactive and gsp ag 5%.
Screening O=C1Cc2cc(CCN3CCN(c4nsc5ccccc45)CC3)c(Cl)cc2N1 returned RXFP1 antag -107* and RXFP1 ag 4%.
For O=C1C(Br)=Cc2cccc3cccc1c23 the results were RXFP1 antag -69*, RXFP1 ag -5%, gsp antagonist inconclusive, pAkt inh inactive and gsp ag 1%[15.4 µM].
For O=C(c1cc2cc3ccc(Cl)cc3nc2o1)N1CCN(c2cccc(Cl)c2)CC1 the results were RXFP1 ag -2%.
For Nc1c(C(=O)NCC2CCCO2)sc2nc3c(c(-c4ccco4)c12)CC/C3=C\c1ccco1 (stereo not given) the results were RXFP1 antag -102*, RXFP1 ag 1%, gsp antagonist -8%, pAkt inh inactive and gsp ag 7%.
Screening CCOC(=O)c1c(S(=O)(=O)N2CCCC(C(=O)Nc3cccc(Cl)c3)C2)c(C)n(C)c1C (stereo not given) returned RXFP1 antag -4 and RXFP1 ag 4%.
CCCC1C2C(=O)N(c3ccccc3OC)C(=O)C2ON1c1ccccc1 (stereo not given) was read as RXFP1 antag -8, RXFP1 ag 0%, gsp antagonist -26%, pAkt inh -110%* and gsp ag 21%.
`O=C(COC(=O)COc1ccc(Cl)cc1)NCCNC(=O)COC(=O)COc1ccc(Cl)cc1` gave RXFP1 antag -72*, RXFP1 ag 0%, gsp antagonist -3%, pAkt inh inactive and gsp ag -2%[15.4 µM].
`CC(=O)c1ccc(NC(=O)CSc2nnc(Cn3cnc4ccccc43)o2)cc1` gave RXFP1 antag -4, RXFP1 ag 0%, gsp antagonist 11%, pAkt inh inactive and gsp ag -2%[15.4 µM].
`Cc1ccc(NC2(c3ccccc3)C(=O)c3ccccc3C2=O)cc1F` gave RXFP1 antag -18 and RXFP1 ag 0%.
For Nc1nnnn1-c1ccccc1 the results were RXFP1 antag -74*.
CCn1c(=O)c2cc(C(=O)N3CCN(c4cccc(OC)c4)CC3)sc2c2ccccc21 was read as RXFP1 antag 0 and RXFP1 ag 0%.
Screening Cc1cccc(NC(=O)Cn2c(=O)nc(-c3ccccc3)c3ccccc32)c1C returned RXFP1 antag 3 and RXFP1 ag 1%.
For Cc1[nH]nc(-c2ccc(O)c(C)c2O)c1-c1cnn(-c2ccccc2)c1 the results were RXFP1 antag -87*, RXFP1 ag 1%, gsp antagonist -3% and gsp ag -66%.
`O=C(Nc1ccc(Cl)cc1)c1cnn2c1NC(c1ccccc1)=CC2c1ccccc1` (stereo not given) gave RXFP1 antag -10 and RXFP1 ag 0%.
For Cc1ccc(Cl)cc1NC(=O)Cn1c(=O)n(CCCS(=O)(=O)C2CCCCC2)c(=O)c2ccccc21 the results were RXFP1 ag 3%.
